From PubChem BioAssay (NCATS) come the findings set out here.

By viability is commonly meant a read-out of living cells in per cent, often relative to untreated cells.

Test [1] can be described thus: Quantitative High-Throughput drug screen in 47 multiple myeloma cell lines against the NCATS MIPE library collection: MOLP8_DSMZ cell viability assay (AID 1918977). Further: nearly all actives have a fitted effect of over 45% in size. Further: potency means the concentration at half of the fitted maximal effect. In short, it runs like this: (§1)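 500 cells/well; MIPE 4.0 drugs pin-transferred; 48 h, 37C, 5% CO2. CellTiter-Glo, 5 min RT, luminescence. Controls: DMSO 100%, media 0%.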
The nature of test [2]: Quantitative High-Throughput drug screen in 47 multiple myeloma cell lines against the NCATS MIPE library collection: NCIH929_DSMZ cell viability assay (AID 1918978). Further: nearly all actives have a fitted effect of over 35% in size. Further: potency means the concentration at half of the fitted maximal effect. An outline of the steps: as §1
Test [3] is described as follows: Quantitative High-Throughput drug screen in 47 multiple myeloma cell lines against the NCATS MIPE library collection: OCIMY1_PLB cell viability assay (AID 1918979). Further: nearly all actives have a fitted effect of over 35% in size. Further: potency means the concentration at half of the fitted maximal effect. On viability: series mostly up to about 46 µM. In short, it runs like this:
as §1

A short description of test [4]: Quantitative High-Throughput drug screen in 47 multiple myeloma cell lines against the NCATS MIPE library collection: LP1_DSMZ cell viability assay (AID 1918982). Further: nearly all actives have a fitted effect of over 35% in size. Further: potency means the concentration at half of the fitted maximal effect. In short, it runs like this:
as §1

Test [5] is described as follows: Quantitative High-Throughput drug screen in 47 multiple myeloma cell lines against the NCATS MIPE library collection: KMS28PE_JCRB cell viability assay (AID 1918983). Further: nearly all actives have a fitted effect of over 35% in size. Further: potency means the concentration at half of the fitted maximal effect. An outline of the steps: as §1
Test [6] in a line: Quantitative High-Throughput drug screen in 47 multiple myeloma cell lines against the NCATS MIPE library collection: KMS34_JCRB cell viability assay (AID 1918985). Further: nearly all actives have a fitted effect of over 40% in size. Further: potency means the concentration at half of the fitted maximal effect. In short, it runs like this: as §1
Test [7] in a line: Quantitative High-Throughput drug screen in 47 multiple myeloma cell lines against the NCATS MIPE library collection: OCIMY7_PLB cell viability assay (AID 1918987). Further: nearly all actives have a fitted effect of over 65% in size. Further: potency means the concentration at half of the fitted maximal effect. An outline of the steps:
as §1

Test [8] in a line: Quantitative High-Throughput drug screen in 47 multiple myeloma cell lines against the NCATS MIPE library collection: SKMM1_PLB cell viability assay (AID 1919863). Further: nearly all actives have a fitted effect of over 35% in size. Further: potency means the concentration at half of the fitted maximal effect. On viability: series mostly up to about 46 µM. Particulars: SKMM1 myeloma viability, CellTiter-Glo ATP, 48 h; viability: stronger effect = lower value. An outline of the steps:
as §1
For orientation: Cellular ATP, detected with luciferase, serves as a proxy for viable cell number.

A short description of test [9]: Quantitative High-Throughput drug screen in 47 multiple myeloma cell lines against the NCATS MIPE library collection: XG6_PLB cell viability assay (AID 1919865). Further: nearly all actives have a fitted effect of over 40% in size. Further: potency means the concentration at half of the fitted maximal effect. In short, it runs like this: as §1
Test [10] can be described thus: Quantitative High-Throughput drug screen in 47 multiple myeloma cell lines against the NCATS MIPE library collection: MM1S_ATCC cell viability assay (AID 1918980). Further: nearly all actives have a fitted effect of over 45% in size. Further: potency means the concentration at half of the fitted maximal effect. In short, it runs like this:
as §1

Test [11] in a line: Quantitative High-Throughput drug screen in 47 multiple myeloma cell lines against the NCATS MIPE library collection: L363_DSMZ cell viability assay (AID 1918984). Further: nearly all actives have a fitted effect of over 40% in size. Further: potency means the concentration at half of the fitted maximal effect. In short, it runs like this:
as §1

Test [12] is described as follows: Quantitative High-Throughput drug screen in 47 multiple myeloma cell lines against the NCATS MIPE library collection: U266_ATCC cell viability assay (AID 1919864). Further: nearly all actives have a fitted effect of over 35% in size. Further: potency means the concentration at half of the fitted maximal effect. An outline of the steps:
as §1

The nature of test [13]: Quantitative High-Throughput drug screen in 47 multiple myeloma cell lines against the NCATS MIPE library collection: KMS21BM_JCRB cell viability assay (AID 1918974). The following applies: ATP luminescence, 48 h; viability: at 45.8 µM unless noted. An outline of the steps: (§2)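 Myeloma cell lines, 500 cells per well, exposed to MIPE 4.0 library compounds for 48 h at 37C, 5% CO2. Viability from ATP by CellTiter-Glo luminescence; normalised to DMSO (100%) and media-only (0%) wells.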

Test [14] is described as follows: Quantitative High-Throughput drug screen in 47 multiple myeloma cell lines against the NCATS MIPE library collection: MMM1_PLB cell viability assay (AID 1918976). In short, it runs like this:
as §1

A short description of test [15]: Quantitative High-Throughput drug screen in 47 multiple myeloma cell lines against the NCATS MIPE library collection: OCIMY5_PLB cell viability assay (AID 1918988). Further: potency means the concentration at half of the fitted maximal effect; nearly all actives have a fitted effect of over 65% in size. In short, it runs like this:
as §1

The nature of test [16]: Quantitative High-Throughput drug screen in 47 multiple myeloma cell lines against the NCATS MIPE library collection: OPM1_PLB cell viability assay (AID 1918989). Further: nearly all actives have a fitted effect of over 40% in size. Further: potency means the concentration at half of the fitted maximal effect. In short, it runs like this: as §1
The nature of test [17]: Quantitative High-Throughput drug screen in 47 multiple myeloma cell lines against the NCATS MIPE library collection: MM1R_ATCC cell viability assay (AID 1918981). Further: nearly all actives have a fitted effect of over 35% in size. Further: potency means the concentration at half of the fitted maximal effect. In short, it runs like this:
as §1

Test [18] is described as follows: Quantitative High-Throughput drug screen in 47 multiple myeloma cell lines against the NCATS MIPE library collection: KMS20_JCRB cell viability assay (AID 1918973). Further: nearly all actives have a fitted effect of over 45% in size. In short, it runs like this:
as §2

Test [19] in a line: Quantitative High-Throughput drug screen in 47 multiple myeloma cell lines against the NCATS MIPE library collection: KMS26_JCRB cell viability assay (AID 1918975). Further: nearly all actives have a fitted effect of over 45% in size. Further: potency means the concentration at half of the fitted maximal effect. An outline of the steps: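 Approved and investigational drugs from MIPE 4.0 were added by pin tool to 500 cells per well. After 48 hours at 37C, ATP-based CellTiter-Glo luminescence indicated remaining viability.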

Records with an inconclusive call do not appear. A number with no mark means an inactive call. Active and inactive are the calls of the source. The call rests on the fitted dose curve; in most records, active means well fitted curve in the direction sought with a large enough effect; inconclusive means small, poorly fitted or top-dose-only effect, or another doubt; inactive means no such curve, though single readings can be large; an effect the other way counts as inactive or inconclusive.

In the case of `Cc1ccc(C)c(OCCCC(C)(C)C(=O)O)c1`, the Potency entry in [1], in test [3], in test [4], in test [5] and in [6] was “inactive” each time. Moreover, the Potency in test [2] is 23.5 µM (active); in [7], 18.7 µM (active); in [9], 9.35 µM (active). The viability in test [8] is 118%.

With `OC(CN1CCN(c2cccc(Cl)c2)CC1)C(c1ccccc1)c1ccccc1` (configuration not stated), the Potency entry in test [1], in test [2] and in test [11] was “inactive” each time. The Potency in test [10] is 5.26 µM (active); in test [12] it was 10.5 µM (active).

`O=C(O)c1cccc(-c2noc(-c3ccccc3F)n2)c1`: the viability in [13] is 121% (active). Besides, the Potency is 2.35 µM (active) in [14]; 20.9 µM (active) in test [10]; 14.8 µM (active) in test [5]; 9.35 µM (active) in test [15]; 9.35 µM (active) in test [8]; 18.7 µM (active) in test [12]. Moreover, the Potency entry in test [4], in [6], in [16] and in test [9] was “inactive” in each case.

As to `O=C(NC(Cc1cc(=O)[nH]c2ccccc12)C(=O)O)c1ccc(Cl)cc1` (configuration not stated), the Potency is 9.35 µM (active) in [14] and 26.4 µM (active) in test [9]. For the same molecule, the Potency result in [1], in test [2], in test [3], in test [17], in [4] and in [16] was “inactive” in each case. Moreover, in [8], the viability was 118%.

Take `CN(C)[C@@H](CCOc1cccc2ccccc12)c1ccccc1`: the Potency in [14] is 20.9 µM (active); in [10] it was 23.5 µM (active); in [5] it was 20.9 µM (active); in test [6], 20.9 µM (active); in [16], 16.6 µM (active). In test [3], the Potency entry is “inactive”.

On to `Cc1nccn1CC1CCc2c(c3ccccc3n2C)C1=O` (configuration not stated), for which the Potency is 26.4 µM (active) in [2]; 26.4 µM (active) in test [10]; 20.9 µM (active) in test [5]; 18.7 µM (active) in [16]; 23.5 µM (active) in test [12]. Moreover, the Potency result in test [17] is “inactive”. Moreover, in [8], the viability is 99.5%.

Take `CC(C)Oc1ccc2c(=O)c(-c3ccccc3)coc2c1`: the viability in test [13] is 387% (active); in test [8] it was 100%. For the same molecule, the Potency is 18.7 µM (active) in [14], 13.2 µM (active) in [10] and 14.8 µM (active) in test [5]. Moreover, the Potency entry in [17], in [6], in test [16], in [12] and in test [9] was “inactive” throughout.

`Cc1cc2cc3c(C)cc(=O)oc3c(C)c2o1`: the Potency result in test [1], in [4] and in [6] was “inactive” in each case. For the same molecule, the Potency in test [10] was 5.9 µM (active); in test [17], 20.9 µM (active); in test [11], 23.5 µM (active); in test [7], 26.4 µM (active); in test [8] it was 26.4 µM (active); in test [12], 11.8 µM (active). Besides, the Potency in test [9] is 6.62 µM (active).

On to `CCc1nc(N)nc(N)c1-c1ccc(Cl)cc1`, for which the Potency result in [18], in test [1], in [5] and in test [9] was “inactive” throughout. The Potency is 16.6 µM (active) in [10], 8.33 µM (active) in [4] and 2.35 µM (active) in test [16].

`NCCCCNCCCN`: the Potency is 3.72 µM (active) in [19]; 10.5 µM (active) in test [14]; 4.18 µM (active) in test [1]; 18.7 µM (active) in test [2]; 10.5 µM (active) in [3]; 3.32 µM (active) in test [10]. In addition, the Potency in test [17] is 2.96 µM (active); in test [4], 16.6 µM (active); in test [6], 9.35 µM (active); in [7], 10.5 µM (active); in test [15], 14.8 µM (active); in test [16], 23.5 µM (active). Besides, the Potency is 20.9 µM (active) in [8] and 7.43 µM (active) in test [12].

For the molecule `CCCS(=O)c1ccc2nc(NC(=O)OC)[nH]c2c1` (configuration not stated), the Potency in test [19] was 10.5 µM (active); in [4], 16.6 µM (active); in test [8], 10.5 µM (active). In test [2], the Potency entry is “inactive”.

Turning to `CCN(CC)CCOc1ccc(Cc2ccccc2)cc1`, the Potency entry in [18], in test [3], in test [7] and in test [9] was “inactive” each time. Further, the Potency in test [10] is 23.5 µM (active); in [4], 14.8 µM (active); in test [5], 20.9 µM (active); in [15], 11.8 µM (active); in test [12] it was 20.9 µM (active).

Regarding `CC(=O)O[C@H]1C(=O)[C@@]2(C)C([C@H](OC(=O)c3ccccc3)[C@]3(O)C[C@H](OC(=O)[C@H](O)[C@@H](NC(=O)c4ccccc4)c4ccccc4)C(C)=C1C3(C)C)[C@]1(OC(C)=O)CO[C@@H]1C[C@@H]2O` (some centres not stated), the Potency result in test [18], in [19], in test [1], in test [10], in test [17] and in [4] was “inactive” in each case. Further, the Potency entry in test [5] and in test [12] was “inactive” in each case. The Potency is 14.8 µM (active) in test [14], 0.0187 µM (active) in test [3] and 0.0033 µM (active) in test [8].

As to `CN(C)C(=O)COC(=O)Cc1ccc(OC(=O)c2ccc(N=C(N)N)cc2)cc1`, the Potency result in test [1], in test [4] and in [5] was “inactive” each time. Further, the Potency is 11.8 µM (active) in [10]; 5.26 µM (active) in test [11]; 0.418 µM (active) in [16]; 26.4 µM (active) in test [12]; 5.26 µM (active) in test [9]. Besides, in [8], the viability was 150%.

Take `O=C(O)c1cc(=O)c2c(OCC(O)COc3cccc4oc(C(=O)O)cc(=O)c34)cccc2o1`: the Potency result in test [2], in [17], in test [4], in test [5], in test [7] and in test [9] was “inactive” throughout. The viability in test [8] was 125%.

Regarding `Clc1ccc2c(N3CCN(CCCN4CCN(c5ccnc6cc(Cl)ccc56)CC4)CC3)ccnc2c1`, the Potency entry in [18], in test [2], in test [3], in test [17], in [4] and in [5] was “inactive” each time. Besides, the Potency result in [11], in [6] and in [9] was “inactive” throughout. For the same molecule, the viability in test [8] is 129%.

On to `C[C@H](Cc1ccc(O)c(O)c1)[C@@H](C)Cc1ccc(O)c(O)c1`, for which the Potency in test [19] is 23.5 µM (active); in [14], 6.62 µM (active); in [1], 5.26 µM (active); in test [3], 18.7 µM (active); in test [10], 20.9 µM (active); in test [17], 20.9 µM (active). The Potency is 18.7 µM (active) in [4]; 6.62 µM (active) in test [11]; 16.6 µM (active) in [6]; 26.4 µM (active) in [16]; 18.7 µM (active) in test [8]; 16.6 µM (active) in test [12]. For the same molecule, the Potency in test [9] is 11.8 µM (active). In addition, the Potency result in test [5] is “inactive”.
